Source: PubChem BioAssay (National Center for Advancing Translational Sciences (NCATS))
D2 PAM-1: human D2 receptor positive allosteric modulation; actives 0.23% (n = 360,000); DiscoveRx D2 beta-arrestin cells, luminescence, 90 min; 100% = 57 uM dopamine signal; potentiation, % (concentration not given with the values); in the data active = potentiation above about 50%
Target sequence (P14416 whole entry, looked up): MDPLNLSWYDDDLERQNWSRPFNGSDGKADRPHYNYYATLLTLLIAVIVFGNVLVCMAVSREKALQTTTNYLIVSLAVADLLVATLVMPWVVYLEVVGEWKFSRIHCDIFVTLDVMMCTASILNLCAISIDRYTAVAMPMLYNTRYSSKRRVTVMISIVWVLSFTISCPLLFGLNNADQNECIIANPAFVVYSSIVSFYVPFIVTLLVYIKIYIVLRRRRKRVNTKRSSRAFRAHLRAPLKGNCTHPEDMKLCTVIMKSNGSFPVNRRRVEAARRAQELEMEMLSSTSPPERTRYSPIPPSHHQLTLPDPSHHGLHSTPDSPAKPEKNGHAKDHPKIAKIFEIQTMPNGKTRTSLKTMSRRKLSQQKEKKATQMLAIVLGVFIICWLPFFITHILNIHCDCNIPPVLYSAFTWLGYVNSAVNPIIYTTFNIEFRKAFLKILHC
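PathHunter D2 cells, attached overnight at 37 deg C, received compound in DMSO plus dopamine at EC20 (50 nM final) for 90 min at 37 deg C. Beta-arrestin recruitment was read as luminescence after 1 h with detection reagent at ambient temperature.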
D2 PAM-2: D2 dopamine receptor (human) potentiation; P14416; HEK293 T-REx D2, calcium flux, EC20 dopamine potentiation; potentiation, % at 10 µM; actives 0.34% (n = 340,000);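 active = potentiation over 3 SD above the plate norm, cut at about 30% in these data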; note: 0% is about no effect
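Using a no-wash calcium dye in inducible, force-coupled HEK293 Trex cells expressing D2, we tracked fluorescence each second for 180 s after compound, then for 180 s after EC20 dopamine to detect augmented signalling.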
D2 ag-1: human D2 receptor agonism in beta-arrestin assay | P14416 | DiscoveRx PathHunter D2 beta-arrestin, luminescence, 90 min; 100% = 57 uM dopamine signal | activation, % (test concentration not listed) | actives 0.084% (n = 360,000) | AID 624465; in the data active = activation above about 40%
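Agonist mode: compounds alone added to overnight-plated D2 PathHunter cells for 90 min at 37 C, with 57 uM final dopamine (EC100) defining full response. Beta-arrestin recruitment detected by chemiluminescent reagent, read after 1 h at ambient temperature.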
D2 antag: antagonizes the human D2 dopamine receptor; inhibition, % at 10 µM; HEK293 TREx D2 cells, calcium flux, dopamine EC80; actives 2% (n = 340,000); in the data active = inhibition above about 30%; inactive = below that, where a call was filed; note: 0% is about no effect
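Antagonism is scored as inhibition of an EC80 dopamine-evoked calcium signal in a force-coupled, tetracycline-inducible HEK293 T-REx D2 line, with compound present 180 s before agonist.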
D2 ag-2: activates the human D2 dopamine receptor | P14416 | actives 0.53% (n = 340,000) | activation, % at 2 µM | HEK293 T-REx D2 cells, calcium flux agonist mode;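 active = activation over 3 SD above normal in the single-dose calcium agonist read, cut at about 30% in these data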; note: 0% is about no effect
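Tetracycline-induced HEK293 Trex cells with D2 receptor force-coupled to calcium signaling, plated overnight at 30 C and loaded with no-wash calcium dye. Calcium flux read kinetically for 180 s after compound addition; responses flag agonists.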
Starred values were filed as active, the others as inactive. In the library only some 2.4% were active in any assay of this set; here they are far more common.

Screening O=C(Nc1cccnc1)c1cccc(S(=O)(=O)N2CCCCC2)c1 returned D2 PAM-1 -1, D2 PAM-2 -3, D2 ag-1 1, D2 antag 53* and D2 ag-2 1.
O=C1N/C(=N/c2ccccn2)SC1Cc1ccccc1 (centres undefined) was read as D2 PAM-1 -7, D2 PAM-2 6, D2 ag-1 5, D2 antag -1 and D2 ag-2 1.
Screening Cn1nnc(NC(=O)CSc2ccc(Cl)cc2)n1 returned D2 PAM-1 -5, D2 PAM-2 8, D2 ag-1 -1, D2 antag 40* and D2 ag-2 0.
Screening CC1CCC(NC(=O)c2cc3c(s2)CS(=O)(=O)C3)CC1 (centres undefined) returned D2 PAM-1 -10, D2 PAM-2 11, D2 ag-1 -2, D2 antag 41* and D2 ag-2 1.
COc1ccc2ccccc2c1CN1CCN(C)CC1 was read as D2 PAM-1 -35, D2 PAM-2 -18, D2 ag-1 -2, D2 antag 40* and D2 ag-2 1.
Screening CCOC(=O)C1(C)C=C(Nc2ccc(C(N)=O)cc2)C(=O)N1c1ccccc1 (centres undefined) returned D2 PAM-2 7 and D2 ag-2 -1.
CC(=O)c1ccc(N2CCN(CC(O)COC(c3ccccc3)c3ccccc3)CC2)cc1 (centres undefined) was read as D2 PAM-1 -12, D2 PAM-2 37*, D2 ag-1 -1, D2 antag -17 and D2 ag-2 -1.
Screening Cc1cc2nc(CCN(C(=S)NCC(C)C)C3CCCC3)[nH]c2cc1C returned D2 PAM-1 -24, D2 PAM-2 -13, D2 ag-1 1, D2 antag 13 and D2 ag-2 1.
Screening COc1ccc(/C=C/c2ccncc2)c2ccccc12 returned D2 PAM-1 14, D2 PAM-2 9, D2 ag-1 2, D2 antag 45* and D2 ag-2 -1.
O=C(NCC1CCCO1)c1cc(S(=O)(=O)Nc2ccc(Br)cc2)ccc1Cl (centres undefined) was read as D2 PAM-1 9, D2 PAM-2 3, D2 ag-1 2, D2 antag 53* and D2 ag-2 0.
For CCOc1ccc(S(=O)(=O)NCc2cccn2Cc2cccc(C)c2)cc1 the results were D2 PAM-2 4 and D2 ag-2 1.
`CC1CCN(CCOCCOc2ccccc2Br)CC1` gave D2 PAM-1 -18, D2 PAM-2 -28, D2 ag-1 -4, D2 antag 13 and D2 ag-2 2.
`Cc1nnc(SCC(=O)N(CC(C)C)c2c(N)n(Cc3ccccc3)c(=O)[nH]c2=O)n1N` gave D2 PAM-1 9, D2 PAM-2 -11, D2 ag-1 -1, D2 antag 28 and D2 ag-2 1.
`O=C1Cc2cc(S(=O)(=O)N3CCN(c4ccccc4)CC3)ccc2N1` gave D2 PAM-1 -7, D2 PAM-2 -2, D2 ag-1 -6, D2 antag -14 and D2 ag-2 1.
`COc1ccccc1CNC(=O)CCCNC(=O)c1ccc(Cl)cc1` gave D2 PAM-1 -9, D2 PAM-2 30*, D2 ag-1 0, D2 antag -19 and D2 ag-2 0.
For CC(=O)c1cccc(OCC(O)CN2CCN(S(=O)(=O)c3c(F)cccc3F)CC2)c1 (centres undefined) the results were D2 PAM-1 -7, D2 PAM-2 4, D2 ag-1 -4, D2 antag -7 and D2 ag-2 1.
For Cc1cccc(C)c1Nc1c(-c2ccc(Cl)s2)nc2ncccn12 the results were D2 PAM-2 7 and D2 ag-2 3.
`COc1ccc(NC(=O)C2CCC(=O)N2S(=O)(=O)c2ccc(C)cc2)cc1Cl` (centres undefined) gave D2 PAM-1 -14, D2 PAM-2 -45, D2 ag-1 -1, D2 antag 34* and D2 ag-2 1.
`COc1ccc(Br)cc1CNc1ccc(O)cc1` gave D2 PAM-1 55*, D2 ag-1 10, D2 antag 13 and D2 ag-2 -1.
For Cc1ccc2c(c1)-c1nc(-c3ccc4c(c3)NC(=O)CO4)cc(-c3ccc(Cl)cc3)c1CO2 the results were D2 PAM-2 14 and D2 ag-2 0.
Screening O=C(NCc1ccc(Cl)cc1)C1CCCN(c2cnccn2)C1 (centres undefined) returned D2 PAM-1 -11, D2 PAM-2 -4, D2 ag-1 -3, D2 antag 36* and D2 ag-2 -1.
COc1ccc(CCNC(=O)COC(=O)c2cccs2)cc1 was read as D2 PAM-1 -8, D2 PAM-2 -2, D2 ag-1 -1, D2 antag 37* and D2 ag-2 -1.
`O=C(Nc1ccnn1C1CCN(Cc2ccccn2)CC1)c1cccc(F)c1` gave D2 PAM-1 -10, D2 PAM-2 5, D2 ag-1 -2, D2 antag 9 and D2 ag-2 2.
CCC(=O)N1CCc2cc(S(=O)(=O)NCCC(=O)N3CCN(c4ccccc4)CC3)ccc21 was read as D2 PAM-1 -4, D2 PAM-2 -4, D2 ag-1 8, D2 antag 34* and D2 ag-2 5.
`O=[N+]([O-])c1ccccc1S(=O)(=O)N(CC(O)CN1CCCCC1)c1ccccc1` (centres undefined) gave D2 PAM-1 -8, D2 PAM-2 -8, D2 ag-1 -4, D2 antag 8 and D2 ag-2 0.
Cc1c(C(Nc2ccccn2)c2ccccc2)c(=O)n(-c2ccccc2)n1C (centres undefined) was read as D2 PAM-1 0, D2 PAM-2 36*, D2 ag-1 4, D2 antag 2 and D2 ag-2 0.
For Cc1c(C)c2cc(Cl)c(O)c(CN(C)C)c2oc1=O the results were D2 PAM-1 -2, D2 PAM-2 7, D2 ag-1 -1, D2 antag 35* and D2 ag-2 0.
O=C(c1cc(-c2ccccc2Cl)on1)N1CCN(C(=O)c2ccco2)CC1 was read as D2 PAM-1 -18, D2 PAM-2 -1, D2 ag-1 -2, D2 antag 4 and D2 ag-2 0.
Screening O=C(c1ccccc1)N1CCc2cc(CNS(=O)(=O)c3ccccc3Cl)ccc21 returned D2 PAM-2 -6.
Screening CCCn1c2ccccc2c2nnc(SCC(=O)OC)nc21 returned D2 PAM-1 -2, D2 PAM-2 14, D2 ag-1 -3, D2 antag -24 and D2 ag-2 0.
For Cc1cc(N2CCOCC2)n2nc(C)c(-c3ccc(Cl)cc3)c2n1 the results were D2 PAM-1 -4, D2 PAM-2 1, D2 ag-1 -5, D2 antag 33* and D2 ag-2 1.
